The source made the active and inactive calls. Unless noted, the rule behind the calls is not given here.
Experiments:
[1] = anti-His antibody binders, primary screen, artefact control for SMM control protein annotation, biochemical, small-molecule microarray, 635 nm fluorescence (AID 1128); details: anti-His Alexa647 antibody binding, higher = more signal;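 note: score merges feature fluorescence with signal-to-noise for each printed compound spot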
[2] = test system: Human papillomavirus type 1a E7 protein (residues 1-88); assay: HPV1a E7 small-molecule binders, primary screen, biochemical, small-molecule microarray, residues 1-88, 635 nm (AID 1129); details: small-molecule microarray binding, fluorescence 635 nm; higher = more signal
[3] = target: Focal adhesion kinase 1 (Homo sapiens) (UniProt Q05397); assay: small-molecule microarray binders of FAK, primary screen, biochemical, 635/667 nm fluorescence, BSA, DTT (AID 1130); details: PTK2 binding, 635 nm fluorescence, higher = more signal;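 note: composite of spot emission at 667 nm and signal to noise over triplicate slides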
Sequence of Focal adhesion kinase 1 (Homo sapiens) (Q05397 whole entry, looked up): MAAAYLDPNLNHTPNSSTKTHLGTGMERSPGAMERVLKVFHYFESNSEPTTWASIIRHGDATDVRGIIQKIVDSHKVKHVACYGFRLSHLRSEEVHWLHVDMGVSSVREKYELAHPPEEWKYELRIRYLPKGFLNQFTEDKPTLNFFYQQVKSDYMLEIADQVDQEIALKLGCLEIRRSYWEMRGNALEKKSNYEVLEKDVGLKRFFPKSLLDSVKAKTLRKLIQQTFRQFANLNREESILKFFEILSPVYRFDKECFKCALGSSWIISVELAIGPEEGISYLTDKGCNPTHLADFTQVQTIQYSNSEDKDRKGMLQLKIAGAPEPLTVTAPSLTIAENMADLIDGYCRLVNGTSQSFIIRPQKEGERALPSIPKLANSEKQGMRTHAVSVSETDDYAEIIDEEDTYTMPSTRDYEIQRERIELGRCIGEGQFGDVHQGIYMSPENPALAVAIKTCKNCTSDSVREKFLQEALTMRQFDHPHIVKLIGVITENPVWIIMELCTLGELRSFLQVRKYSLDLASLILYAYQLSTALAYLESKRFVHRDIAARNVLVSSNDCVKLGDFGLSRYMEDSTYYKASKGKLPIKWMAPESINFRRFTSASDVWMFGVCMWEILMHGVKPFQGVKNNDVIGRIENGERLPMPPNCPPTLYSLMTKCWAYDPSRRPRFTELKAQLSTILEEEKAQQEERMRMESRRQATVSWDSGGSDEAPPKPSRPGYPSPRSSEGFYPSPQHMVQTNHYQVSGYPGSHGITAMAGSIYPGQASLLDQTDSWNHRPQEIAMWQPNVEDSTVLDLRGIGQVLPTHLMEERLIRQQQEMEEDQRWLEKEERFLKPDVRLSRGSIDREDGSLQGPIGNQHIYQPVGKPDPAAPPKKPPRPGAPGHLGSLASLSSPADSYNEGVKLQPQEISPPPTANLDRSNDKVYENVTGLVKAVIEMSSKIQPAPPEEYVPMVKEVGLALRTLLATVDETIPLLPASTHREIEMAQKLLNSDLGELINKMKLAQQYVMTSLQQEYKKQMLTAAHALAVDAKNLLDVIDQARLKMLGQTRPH

[4] = test system: Fibrinogen (Alexa647-labelled); assay: fibrinogen binders on compound microarrays, profiling panel, artefact control for SMM control-protein annotation, biochemical, small-molecule microarray, 635/667 nm fluorescence (AID 1131); details: fibrinogen-A647 binding fluorescence, higher = more signal;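 note: z-score merges 667 nm fluorescence with per-spot signal-to-noise over triplicate slides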
[5] = target: Follistatin (Homo sapiens) (UniProt P19883); assay: follistatin binders on small-molecule microarrays, primary screen, biochemical, small-molecule microarray, 635/667 nm fluorescence (AID 1132); details: FST binding, 635 nm fluorescence, higher = more signal
Sequence of Follistatin (Homo sapiens) (P19883 whole entry, looked up): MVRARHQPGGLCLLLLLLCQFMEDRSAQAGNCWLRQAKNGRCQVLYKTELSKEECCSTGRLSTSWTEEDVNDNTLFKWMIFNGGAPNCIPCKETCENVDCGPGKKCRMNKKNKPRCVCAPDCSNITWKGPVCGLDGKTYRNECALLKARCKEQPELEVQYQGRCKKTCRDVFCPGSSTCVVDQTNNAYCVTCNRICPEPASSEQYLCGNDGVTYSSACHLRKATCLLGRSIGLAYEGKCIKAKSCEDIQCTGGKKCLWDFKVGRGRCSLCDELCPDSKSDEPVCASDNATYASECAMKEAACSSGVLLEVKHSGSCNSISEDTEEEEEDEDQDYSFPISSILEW

[6] = target: Fibroblast growth factor 2 (Homo sapiens) (UniProt P09038); assay: FGF2 binders on small-molecule microarrays, primary screen, biochemical, small-molecule microarray, 635/667 nm fluorescence (AID 1133); details: small-molecule microarray binding, FGF2, fluorescence 635/667; higher = more signal
Sequence of Fibroblast growth factor 2 (Homo sapiens) (P09038 whole entry, looked up): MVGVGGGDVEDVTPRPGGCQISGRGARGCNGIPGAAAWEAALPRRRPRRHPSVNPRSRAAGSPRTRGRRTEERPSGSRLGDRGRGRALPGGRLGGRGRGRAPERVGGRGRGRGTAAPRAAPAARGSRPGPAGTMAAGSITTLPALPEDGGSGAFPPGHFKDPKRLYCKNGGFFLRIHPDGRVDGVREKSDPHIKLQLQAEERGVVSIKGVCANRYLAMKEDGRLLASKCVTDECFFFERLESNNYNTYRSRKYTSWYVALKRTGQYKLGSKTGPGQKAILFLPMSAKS

[7] = mitochondrial membrane potential change in A549 cells, profiling panel, cell-based, JC-1 fluorescence, basal, 24 h, 100 nL (AID 1138); details: higher = more signal;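 note: A549 lung adenocarcinoma cells under basal conditions with no added stimulus; test concentration not given here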
Lefty1 = Lefty1 binders on small-molecule microarrays, primary screen, biochemical, small-molecule microarray, 635/667 nm fluorescence (AID 1139); details: small-molecule microarray binding, fluorescence 635/667; higher = more signal
[8] = test system: wheat germ agglutinin (Triticum aestivum), Alexa647-labelled; assay: wheat germ agglutinin binders on compound microarrays, profiling panel, artefact control for SMM control-protein annotation, biochemical, small-molecule microarray, 635/667 nm fluorescence (AID 1140); details: WGA-A647 binding, 635 nm fluorescence, higher = more signal;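 note: score merges 667 nm feature emission with signal to noise over triplicate slides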
[9] = target: Luciferin 4-monooxygenase (Photinus pyralis) (UniProt P08659); assay: firefly luciferase enzyme inhibitors, primary screen, biochemical, luminescence, purified enzyme, 2006 set (AID 1141); details: SteadyGlo luminescence, 30 min, higher = more signal, called active from +8 up or from −8 down;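 note: cell-free assay with purified firefly luciferase at 100 ng per well in PBS; test concentration not given here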
Sequence of Luciferin 4-monooxygenase (Photinus pyralis) (P08659 whole entry, looked up): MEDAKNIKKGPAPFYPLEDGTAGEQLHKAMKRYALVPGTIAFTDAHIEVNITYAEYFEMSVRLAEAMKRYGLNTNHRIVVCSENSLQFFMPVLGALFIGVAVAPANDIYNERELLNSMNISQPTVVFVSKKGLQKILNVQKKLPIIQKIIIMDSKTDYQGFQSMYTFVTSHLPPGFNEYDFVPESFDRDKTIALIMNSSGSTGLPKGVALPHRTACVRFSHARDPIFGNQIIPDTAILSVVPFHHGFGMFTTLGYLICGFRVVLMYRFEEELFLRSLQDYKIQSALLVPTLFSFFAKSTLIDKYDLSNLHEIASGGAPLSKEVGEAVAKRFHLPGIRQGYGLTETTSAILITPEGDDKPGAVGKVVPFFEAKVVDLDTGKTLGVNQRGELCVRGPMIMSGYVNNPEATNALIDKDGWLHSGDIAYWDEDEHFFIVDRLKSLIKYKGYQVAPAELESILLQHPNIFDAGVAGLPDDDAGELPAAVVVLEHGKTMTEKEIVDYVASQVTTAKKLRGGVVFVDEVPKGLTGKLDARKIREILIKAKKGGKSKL

[10] = test system: Wnt5a (protein binding on small-molecule microarray); assay: Wnt5a binders on small-molecule microarray, primary screen, biophysical, 635/667 nm fluorescence (AID 1142); details: 635 nm fluorescence, higher = more signal;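 note: fluorescence read at 667 nm with signal to noise per printed feature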
[11] = cell viability in Huh7 cells, primary screen, cytotoxicity control for HCV replication inhibitor project, CellTiter-Glo luminescence, basal, 48 h (AID 1143); details: Huh7 HCV replicon, higher = more signal, called active from +8 up or from −8 down;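 note: Huh7 hepatoma cells carrying a hepatitis C replication reporter with no stimulus; test concentration not given here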
[12] = P. aeruginosa biofilm formation inhibitors, primary screen, PAO1 strain, BacTiter-Glo luminescence, LB-PBS (AID 1144); details: 12 h, higher = more signal
[13] = CREB reporter modulators without forskolin, primary screen, cell-based, PC12, CRE-LacZ reporter, unstimulated (AID 1145); details: no forskolin, luminescence, 4.5 h, higher = more signal, called active from +8 up or from −8 down
[14] = CREB reporter modulators under forskolin, primary screen, cell-based, PC12, CRE-LacZ reporter, forskolin-stimulated (AID 1146); details: luminescence, 4.5 h, higher = more signal, called active from +8 up or from −8 down;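 note: PC12 cells with 6xCRE LacZ reporter stimulated by forskolin 10 µM; beta-galactosidase reporter signal reflecting CREB driven transcription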
[15] = target: Streptavidin (Streptomyces avidinii) (UniProt P22629); assay: streptavidin binders on small-molecule microarray, primary screen, artefact control for SMM compound annotation, biophysical, 635/667 nm fluorescence (AID 1147); details: streptavidin binding, higher = more signal;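 note: signal reflects streptavidin binding to arrayed compounds as a control protein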
Sequence of Streptavidin (Streptomyces avidinii) (P22629 whole entry, looked up): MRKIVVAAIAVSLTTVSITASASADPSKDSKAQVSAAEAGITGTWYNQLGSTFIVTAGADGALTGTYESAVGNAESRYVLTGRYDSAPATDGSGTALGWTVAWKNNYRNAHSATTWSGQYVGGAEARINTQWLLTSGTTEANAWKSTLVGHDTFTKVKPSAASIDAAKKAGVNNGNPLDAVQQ

[16] = small-molecule binders of probe aInhba, primary screen, biochemical, small-molecule microarray, 635/667 nm fluorescence (AID 1148); details: higher = more signal;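 note: score merges 667nm spot fluorescence with signal-to-noise for antibody binding to printed compounds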
Torsin-1A (Homo sapiens) [17] = target: Torsin-1A (Homo sapiens) (UniProt O14656); assay: torsin A binders from cell lysate, primary screen, small-molecule microarray, wild-type, 635/667 nm (AID 1149); details: COS7 hTOR1A-WT lysate, 635 nm fluorescence, higher = more signal
Sequence of Torsin-1A (Homo sapiens) (O14656 whole entry, looked up): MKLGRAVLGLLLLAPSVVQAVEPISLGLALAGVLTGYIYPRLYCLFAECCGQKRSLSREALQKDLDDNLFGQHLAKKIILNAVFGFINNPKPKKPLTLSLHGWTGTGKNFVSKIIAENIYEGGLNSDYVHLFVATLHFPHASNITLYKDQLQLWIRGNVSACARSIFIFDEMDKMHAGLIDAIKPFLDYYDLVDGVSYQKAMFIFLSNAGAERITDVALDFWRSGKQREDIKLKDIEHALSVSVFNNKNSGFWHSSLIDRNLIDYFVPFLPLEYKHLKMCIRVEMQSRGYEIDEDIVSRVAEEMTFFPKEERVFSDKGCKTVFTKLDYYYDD

Torsin-1A (Homo sapiens) [18] = target: Torsin-1A (Homo sapiens) (UniProt O14656); assay: small-molecule binders of mutant TOR1A in lysate, primary screen, cell lysate, small-molecule microarray, COS7 lysate, 635/667 nm fluorescence (AID 1150); details: COS7 hTOR1A mutant lysate, 635 nm fluorescence, higher = more signal;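 note: score pools 667 nm emission and signal to noise measuring lysate protein binding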
[19] = test system: Sonic hedgehog protein (Shh); assay: small-molecule binders of Shh protein, primary screen, biochemical, small-molecule microarray, 635/667 nm fluorescence (AID 1151); details: small-molecule microarray binding, 635 nm fluorescence; higher = more signal;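 note: Shh protein binding to compounds spotted on small-molecule microarray slides; score combines spot fluorescence intensity with signal-to-noise across triplicate slides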

Row | SMILES | composite z-score [1] | composite z-score [2] | composite z-score [3] | composite z-score [4] | composite z-score [5] | composite z-score [6] | z-score [7] | composite z-score (Lefty1) | composite z-score [8] | z-score [9] | composite z-score [10] | z-score [11] | z-score [12] | z-score [13] | z-score [14] | composite z-score [15] | composite z-score [16] | composite z-score (Torsin-1A (Homo sapiens) [17]) | composite z-score (Torsin-1A (Homo sapiens) [18]) | composite z-score [19]
1 | COCCOC(=O)N1C(=O)[C@@]2(c3cc(C#CC4=CCCCC4)ccc31)[C@H](C(=O)N1CCCCCCC1)[C@H]1C(=O)O[C@H](c3ccccc3)[C@H](c3ccccc3)N1[C@@H]2c1ccc(O)cc1 | -0.014 | 1.13 | 0.701 | -0.0414 | 1.12 | 0.446 | 0.5 | 0.486 | 0.436 | -5.8 (inactive) | 0.278 | -4.39 (inactive) | -1.7 (inactive) | -0.815 (inactive) | 0.234 (inactive) | 0.0947 | 0.329 | 0.681 | 0.595 | 1.3
2 | NC(=O)NCC#Cc1ccc2c(c1)[C@]1(C(=O)N2)[C@H](C(=O)NC[C@H](O)c2ccccc2)[C@H]2C(=O)O[C@H](c3ccccc3)[C@H](c3ccccc3)N2[C@@H]1c1ccc(OCCO)cc1 | -0.0888 | 1.05 | -0.0193 | 0.829 | 1.29 | 0.177 | -0.303 | -0.0126 | 0.915 | -1.9 (inactive) | 0.496 | 0.546 (inactive) | -0.223 (inactive) | -0.698 (inactive) | -0.535 (inactive) | 0.661 | 0.185 | -0.0075 | -0.002 | 0.728
3 | CCCCC=C[C@@H](NC(=O)c1ccc(-c2ccccc2)cc1)c1ccccc1 | 0.512 | 1.19 | 0.416 | 0.413 | -0.107 | -0.0601 | -0.428 | -0.217 | 0.535 | 2.01 (inactive) | -0.0312 | -1.76 (inactive) | -0.00961 (inactive) | 0.197 (inactive) | -0.013 (inactive) | 1.18 | 0.319 | 0.58 | 0.871 | -0.181
4 | CCOC(=O)C1=C[C@@H](c2ccccc2)N(S(=O)(=O)c2ccc(C)cc2)[C@H]1c1ccccc1Cl | 0.857 | 1.17 | 1.6 | 0.86 | 0.761 | 0.414 | 1.53 | 0.838 | 0.778 | 0.86 (inactive) | 0.387 | -3.97 (inactive) | 0.533 (inactive) | -0.312 (inactive) | 0.343 (inactive) | 1.6 | -0.0221 | 0.888 | 0.273 | 0.844
5 | CC(=O)NCCCC[C@@H]1NC(=O)[C@H]2C[C@@H](C(=O)NCCCC[N+](C)(C)C)[C@@H](c3cccc(OCCO)c3)N2C1=O | 1.57 | -0.416 | 0.191 | 0.231 | 1.47 | 1.85 | 0.584 | 1.71 | 0.552 | -1.42 (inactive) | 0.975 | -1.62 (inactive) | 0.481 (inactive) | -0.667 (inactive) | 0.451 (inactive) | -0.296 | 0.0031 | 1.07 | 2.34 | 2.18
6 | [N-]=[N+]=Nc1ccccc1[C@H]1OC(c2ccc(OCCCO)cc2)=N[C@@]1(CCS(=O)(=O)c1ccccc1)C(=O)NCCN1CCOCC1 | 1.51 | 1.26 | 0.56 | 0.938 | 1.34 | 0.471 | 0.162 | 0.619 | 0.821 | -6.93 (inactive) | 1.11 | -1.14 (inactive) | 1.38 (inactive) | -0.45 (inactive) | -0.5 (inactive) | 0.866 | 0.283 | 0.484 | 1.47 | 0.273
7 | Cc1ccc(S[C@]2(C(=O)O)CC(=O)N(C3Cc4ccccc4C3)[C@@H]2c2ccc(CO)cc2)cc1 | 3.14 | 0.246 | 0.583 | -0.428 | -0.987 | -0.306 | 0.225 | -0.889 | -0.339 | -0.675 (inactive) | -0.127 | 0.121 (inactive) | 0.0572 (inactive) | 0.001 (inactive) | 0.629 (inactive) | -0.395 | 0.0018 | 0.794 | 0.431 | -0.3
8 | COc1ccc(C(O)C2C=CC3C(=O)N(c4ccccc4)C(=O)C3N2Nc2ccc([N+](=O)[O-])cc2)cc1 (stereo not given) | 2.11 | 1.24 | 0.961 | 1.01 | 0.848 | -0.246 | 0.103 | -0.344 | 1.14 | 0.732 (inactive) | 0.516 | -0.474 (inactive) | 0.403 (inactive) | 0.182 (inactive) | -0.298 (inactive) | 0.789 | 1.18 | 0.0294 | 0.874 | -0.397
9 | CCOC(=O)C1=CC[C@@H](c2cccc(Cl)c2)N(S(=O)(=O)c2ccc(C)cc2)C1 | 1.66 | 1.14 | 0.399 | -0.112 | 0.191 | -0.0072 | 2.48 | -0.345 | 0.844 | -2.75 (inactive) | -0.159 | -5.08 (inactive) | -0.06 (inactive) | -0.574 (inactive) | 0.132 (inactive) | 0.449 | 0.0173 | 0.176 | 0.193 | -0.327
10 | COc1ccc([Si](C)(C)[C@@H]2[C@@H](CC(=O)N(CCO)Cc3ccccc3)O[C@]3(C(=O)N(c4ccccc4)c4ccccc43)[C@H]2C)cc1 | 1.13 | 1.14 | 0.437 | 0.874 | 1.07 | 0.716 | 0.0115 | 1.29 | 0.291 | 0.293 (inactive) | 0.272 | -7.08 (inactive) | -0.334 (inactive) | 7.53 (inactive) | -2.26 (inactive) | 0.675 | -0.125 | 0.555 | 0.3 | 1.17
